Data reported in PubChem BioAssay (NCATS).
Results filed as inconclusive are left out. Where a call stands in place of a potency, no number is given. Active and inactive are the calls of the source. The call rests on the fitted dose curve; in most records, active means well fitted cell-killing curve with a large enough effect; inconclusive means small, poorly fitted or top-dose-only effect; inactive means flat fitted curve, though single readings scatter.

Assay: Cell Viability - LYMP2-016 (AID 984); further: nearly all actives have a fitted effect of over 55% in size
Settings: LYMP2-016 lymphoblastoid cell viability, qHTS; series mostly up to 92.2 µM
Source text: NIH Chemical Genomics Center [NCGC]
NIH Molecular Libraries Screening Centers Network [MLSCN]
National Institutes of Environmental Health Sciences [NIEHS]
National Toxicology Program [NTP]
We have developed a 1536-well cell-based assay for quantitative high throughput screening (qHTS) against a number of cell lines to determine in vitro cytotoxicity of small molecules. This particular assay uses a human lymphoblastoid cell line (LYMP2-016) purchased from Coriell Institute for Medical Research.
NCGC Assay Protocol Summary:
The CellTiter-Glo luminescent cell viability assay (Promega) is a homogeneous method to measure the number of viable cells in culture. The end point readout of this assay is based on quantitation of intracellular ATP, an indicator of metabolic activity, using the luciferase reaction. Luciferase catalyzes the oxidation of beetle Luciferin to oxyluciferin and light in the presence of ATP. The luminescent signal is proportional to amount of ATP present.
Using the CellTiter-Glo luminescent cell viability assay, the amount of cellular ATP was measured in the lymphoblastoid cell line with complete culture medium following compound treatment for 24 hours. The assay was performed in opaque white Kalypsys 1536-well plates. In the screen, tetraoctylammonium bromide was used as positive control. Library compounds were measured for their ability to cause acute toxicity in the cell line, as reflected by a decrease in intracellular ATP levels, in a concentration-dependent manner. […] AC50 values were determined from concentration-response data modeled with the standard Hill equation.
qHTS protocol for CellTiter Glo lymphoblastoid cellular assay
[Step] [Parameter] [Value] [Description]
1. Reagent; 5 uL; 2500 lymphoblastoid cells/well
2. Time; 5 hr; 37 C incubation
4. Controls; 23 nL; Tetraoctylammonium bromide 6.4pM to 92 uM
5. Time; 24 hr; 37 C incubation
6. Reagent; 5 uL; CellTiter Glo reagent
7. Time; 30 min; Room Temperature
8. Detection; Luminescence; Viewlux plate reader
Keywords: cell viability, cytotoxicity, lymphoblastoid cell line, luminescence, NTPHTS, NTPHTS_NCGC, NIEHS, DSSTox, MLSMR, MLSCN, NIH Roadmap, qHTS, NCGC
Potency means the concentration at half of the fitted maximal effect.

Compound | Potency
N[C@@H](Cc1ccc(N(CCCl)CCCl)cc1)C(=O)O | 25.1 µM (active)
NCC(O)c1ccc(O)cc1 (stereo unspecified) | inactive
Oc1ccccc1-c1ccccc1 | inactive
CCOP(=S)(OCC)Oc1cc(C)nc(C(C)C)n1 | inactive
CCCC(C)(COC(N)=O)COC(=O)NC(C)C (stereo unspecified) | inactive
CC(=O)Oc1ccccc1C(=O)Nc1ncc([N+](=O)[O-])s1 | 39.8 µM (active)
c1ccc2c(c1)Nc1ccccc1S2 | inactive
OCCOc1ccccc1 | inactive
CNCC(O)c1ccc(O)cc1 (stereo unspecified) | inactive
Oc1cccc2cccnc12 | 15.8 µM (active)
Oc1ccc(Cl)cc1Cc1ccccc1 | inactive
